Reference: PubChem BioAssay AID1259313 (Sanford-Burnham Center for Chemical Genomics, 2017)
The campaign covered roughly 340,000 compounds. About 8,500 (2.5%) were called active. Only a selection was taken, and actives are over-represented in it overall. A number with no mark means an inactive call.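 How the source made its calls: active means melting temperature shift of at least 10% of the positive control shift, at one fixed dose; inactive means the rest.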

What follows are molecules tested on Glutamate receptor ionotropic, NMDA 3A (GRIN3A) ligand-binding domain (assay: binders of NR3A ligand-binding domain, primary screen, biophysical, differential scanning fluorimetry, uHTS (AID 1259313)). Conditions: NR3A LBD differential scanning fluorimetry, at 25 µM, hits give high values, 0% = protein alone, 100% = glycine-bound protein.

Compound | Tm shift relative to glycine control
CC(=O)Nc1ccc(-c2csc(NC(=O)Nc3ccccc3)n2)cc1 | 26.9% (active)
Cc1ccc(CNC(=O)Cn2cnc3c(NCc4ccccc4)ncnc32)o1 | 3%
O=C(CSc1ccc([N+](=O)[O-])cn1)Nc1ccc(N2CCOCC2)cc1 | 0.67%
OCC1(Cc2ccccc2C(F)(F)F)CCN(Cc2ccncc2)CC1 | -1.43%
Cc1ccc(C)c(NC(=O)COC(=O)c2nn(C)c(=O)c3ccccc23)c1 | 0.34%
Cc1ccc(Oc2cnn(-c3ccccc3)c(=O)c2Br)cc1 | -1.23%
O=C(O)c1ccc([N+](=O)[O-])cc1Sc1ccsc1 | 1.67%
CCc1ccc(NC(=O)Cn2nnc(C(=O)NCc3ccc(OC)cc3)c2N)cc1 | 24.6% (active)
Cc1cccc(C)c1OCC(=O)NC(Cc1c[nH]c2ccccc12)C(=O)O (stereo not given) | 0.33%
O=C(CNC(=O)Cc1ccccc1)N=Nc1c(O)[nH]c2ccc(Br)cc12 | -9.04%
COc1cc(CC(=O)NCc2cccs2)cc(OC)c1OC | 2.82%
COc1ccc(CCNC(=O)C(=O)NCC2CCNCC2)cc1OC | -0.1%
CCC(=O)N1CCN=C1SCc1ccc(F)cc1 | 1.29%
COc1cc(C(=O)NCCOC(=O)c2cccc(N(C)C)c2)cc(OC)c1OC | 0.47%
CC(=O)Nc1ccc(Nc2cc(C)nc(Nc3ccc(NC(C)=O)cc3)n2)cc1 | -4.37%
O=C(Nc1ccccc1Cl)/C(Cl)=C(\Cl)S(=O)c1ccccc1 (stereo not given) | 11.6% (active)
Cc1ccc(S(=O)(=O)c2ccc(Cl)cc2)cc1S(=O)(=O)NC(C(=O)O)C(C)C (stereo not given) | -2.2%
CNc1nc(=O)n(C2CCCO2)cc1C (stereo not given) | -4.19%
CCC(C)NC(=O)C1c2ccccc2C(=O)N1Cc1ccccc1 (stereo not given) | 0.89%
COc1ccc(-c2ccc3nnc(SCC(=O)Nc4ccc(NC(C)=O)cc4)n3n2)cc1 | -5.8%
Cc1nc2ccccc2n1CC(=O)N/N=C/c1cccs1 | -4.96%
O=C(CN1CCN(S(=O)(=O)c2ccc(Br)cc2)CC1)Nc1ccccc1C(=O)c1ccccc1 | -0.96%
COc1ccc(N(CC(=O)Nc2ccc(C)cc2C)S(=O)(=O)c2ccccc2[N+](=O)[O-])c(OC)c1 | -2.12%

Compound | Tm shift relative to glycine control
O=C(c1ccc(-n2cnnn2)cc1)N1CCN(C(c2ccccc2)c2ccccc2)CC1 | -0.38%
COC(=O)C1=C(C)N(C)C(=O)NC1c1ccc([N+](=O)[O-])o1 (stereo not given) | -3.85%
CN(C)C=NC(=O)c1cccn1-c1ncc(C(F)(F)F)cc1Cl | -1.59%
CCOC(=O)c1cc2cc(C)ccc2[nH]1 | 0.1%
Fc1ccc(/C=N/n2c(COc3ccccc3)n[nH]c2=S)cc1 | -0.74%
COc1ccccc1NC(=O)CN1CCN(S(=O)(=O)c2ccc(Br)cc2)CC1 | 24.1% (active)
COc1cc(NC(=O)c2[nH]cnc2C(N)=O)cc(C(=O)Nc2cccc(C(F)(F)F)c2)c1 | 14.8% (active)
CC1=NN(C(C)C)C(=O)C1 | -0.17%
O=C(CSc1ccc(-c2ccccn2)nn1)Nc1ccccc1 | -2.4%
Nc1nnn(CC(=O)N/N=C/c2ccccc2)n1 | -2.09%
Cc1ccc(S(=O)(=O)NCC(=O)N(CC(=O)NCC2CCCO2)c2cccc(F)c2)cc1 (stereo not given) | -1.71%
O=C(Nc1c(Cl)cccc1Cl)C1CCC1 | 12.7% (active)
CC(C)c1ccc(Nc2ncccc2C#N)cc1 | -9.92%
O=C1c2ccccc2C(=O)C1C(=O)C1CC1 | 1.97%
O=C(COC(=O)COc1ccccc1F)Nc1cccc(S(=O)(=O)N2CCCCC2)c1 | -3.69%
Cc1cccc(NC(=O)Cn2c(=O)n(Cc3ccccc3)c(=O)c3c(C)c(C)sc32)c1 | 8.62%
CC1=C(C(=O)OC(C)(C)C)C(c2ccc(Br)cc2)NC(=O)N1CCCC(=O)O (stereo not given) | 0.08%
CCOC(=O)c1nnn(CC(=O)Nc2cccc(F)c2)c1C(=O)OCC | -0.09%
CC1CCCCC1NC(=O)C1CCCN1S(=O)(=O)c1cccc2nsnc12 (stereo not given) | -1.29%
COc1ccc(CCNC(=O)COC(=O)c2cc(=O)c3ccccc3o2)cc1 | -0.35%
CCN(CC)S(=O)(=O)c1ccc(NC(=O)c2cccnc2Cl)c(NC(=O)c2cccnc2Cl)c1 | -0.78%
COC(=O)c1ccc(NC(=O)c2cc(Cl)ccc2OC)cc1 | -3.8%
CS(=O)(=O)Nc1cccc(-c2cn3ccccc3n2)c1 | -0.95%

Compound | Tm shift relative to glycine control
CCN(CC)S(=O)(=O)c1ccc(C(=O)N2CCN(C3=NS(=O)(=O)c4ccccc43)CC2)cc1 | 0.26%
Cc1ccc(-n2cc3ccc([N+](=O)[O-])cc3n2)cc1 | 13.3% (active)
CCOc1cc2[nH]c(=S)n(CCN3CCCCC3C)c(=O)c2cc1OCC (stereo not given) | 0.59%
Nc1nonc1-n1nnc(C(=O)N/N=C/C2CCCCC2)c1-c1ccccc1 | 0.68%
COc1cc(OC)cc(C(=O)N[C@H](C(=O)Nc2nc3ccccc3[nH]2)C(C)C)c1 | -1.04%
COCCNC(=O)Cn1cc2c(n1)CCCCC2 | -0.96%
Cc1ccc(S(=O)(=O)N2CC(O)C[C@H]2C(=O)OCC(=O)Nc2ccc(N3CCOCC3)cc2)cc1C (stereo not given in full) | 1.27%
COc1cc(OC)cc(C(=O)N[C@H](C(=O)NNC(=O)c2ccc(Br)cc2)C(C)C)c1 | 13.6% (active)
O=C(Nc1ccc(C2CC2(Cl)Cl)cc1)c1cccc([N+](=O)[O-])c1 (stereo not given) | -0.36%
COc1ccc(NC(=O)Nc2ccc3nsnc3c2)cc1 | 33.6% (active)
CCCc1ccc(OCCNC(=O)c2ccccc2Br)cc1 | -0.74%
COc1ccccc1N(CCOc1ccccc1)S(=O)(=O)c1ccccc1 | 12.6% (active)
CCN(CC)C(=O)Oc1ccc(OC(=O)N(CC)CC)cc1 | -0.08%
C[n+]1ccc(/C=C/c2c[nH]c3ccccc23)cc1 | -3.88%
CC1CN(c2cc(=O)n(-c3cccc(Br)c3)c(=O)[nH]2)CC(C)O1 (stereo not given) | 0.6%
COCc1c(C(=O)N/N=C\c2cccnc2)nnn1-c1nonc1N | -1.82%
Clc1ccc(Nc2nc(-c3cccs3)cs2)nc1 | 23% (active)
CC(=O)CSc1nnc(CSc2ncccn2)n1C1CCCCC1 | -1.13%
N/C(=N\c1nc2ccccc2o1)NC(=O)C(Cc1ccccc1)N1C(=O)c2ccccc2C1=O (stereo not given) | -1.81%
COc1cc(NC(=O)CSC(=S)N2CCCC2)c(OC)cc1Cl | -1.06%
COc1ccccc1/C=N/N1CCN(Cc2ccccc2Cl)CC1 | 3.27%
COc1ccccc1-n1cnc2cc(NS(=O)(=O)c3ccccc3)ccc21 | 0.96%
COc1ccc(NC(=S)N2CCc3cc(OC)c(OC)cc3C2)cc1 | -0.36%

Compound | Tm shift relative to glycine control
O=C(CN1CCN(S(=O)(=O)c2ccc(F)cc2)CC1)Nc1ccccc1F | -1.4%
O=C(Nc1ccc(Cl)cc1)c1cccc(OC(=S)N2CCOCC2)c1 | -0.47%
Cc1csc2nc(O)c(C(=O)NCCN3CCOCC3)c(=O)n12 | 1.24%
COc1ccc(/C=C/C(=O)OCC(=O)NCc2cccs2)cc1OC | 0.79%
CCC(C)n1[nH]c(=O)cc1N (stereo not given) | -2.66%
O=C(Cn1cnc2c(OCc3ccccc3)ncnc21)NCc1nc2ccccc2[nH]1 | -0.08%
C=C(C)COc1ccc(-c2nc(N)ncc2-c2ccccc2OC)c(O)c1 | -3.37%
CN(NC(=O)c1ccccc1)c1nc2ccccc2nc1C(F)(F)F | 11.4% (active)
COc1ccccc1NC(=O)Nc1nc(CC(=O)Nc2ccccc2F)cs1 | 27.7% (active)
COc1ccc(C(=O)NC(Cc2ccc(OC(=O)c3ccc(OC)cc3)cc2)C(=O)O)cc1 (stereo not given) | 1.26%
O=C(Nc1ccc(Cl)cc1)N1CCc2[nH]c3ccccc3c2C1 | 250% (active)
Cc1ccc(S(=O)(=O)N2CCCCC2)cc1C(=O)N1CCN(CCO)CC1 | 2.45%
Cc1ccc2cccc(OCCCOc3ccccc3CO)c2n1 | -1.42%
O=C(CCN1CCCCC1)N=Nc1c(O)[nH]c2ccccc12 | -1%
O=C(NC(=S)Nc1ccc(NC(=O)c2cccs2)cc1)c1ccc([N+](=O)[O-])cc1 | 24.7% (active)
COc1ccc2nc(/N=C(\N)NC(=O)Nc3ccccc3)nc(C)c2c1 | 29.4% (active)
COc1cc(/C=N/O)cc(Br)c1OS(=O)(=O)c1ccc(C)cc1 | -0.94%
O=C(CN1C(=O)CC(c2ccccc2)=Nc2ccccc21)NC1CCCCC1 | 300% (active)
CC(C)(Oc1ccc(C2CC2(Cl)Cl)cc1)C(=O)O (stereo not given) | -0.77%
Nc1ncnc(Nc2cccc(Cl)c2Cl)n1 | -0.42%
Cc1ccc(-c2nnc(SCC(=O)N/N=C/c3cccs3)n2-c2ccc(C)cc2)cc1 | -6.78%
